Most compounds without a hit are left out; they make up all but 4% or so of the library.
HIF-2a block = HIF-2a reporter inhibitors, primary screen, luminescence, 786-0 RCC cells; 786-0 RCC cells HIF-2a reporter, luciferase luminescence, overnight; inhibition, % at 18.8 µM; hit rate 0.72% among 360,000; AID 624352, 2012;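 active means inhibition of the luminescence signal of 40% or more relative to plate controls, in a single-dose primary screen at 18.75 µM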
TWEAK-Fn14 inh = inhibitors of TWEAK-Fn14 signaling, primary screen, luciferase reporter cells, uHTS | TWEAK-stimulated Fn14 reporter cells, luciferase luminescence, 8 h | inhibition, % at 10 µM | hit rate 2% among 360,000; in the data active means inhibition above about 50%
Peg3 promoter = Peg3 promoter-driven luciferase inhibitors, primary screen, cell-based, HeLa, luciferase luminescence; HeLa PEG-Prom luciferase reporter, overnight; inhibition, % at 20 µM; hit rate 1.7% among 360,000; AID 588405, 2011;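 active means inhibition of at least 50% at 20 µM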
TROY signal inh = inhibitors of TROY-driven NF-kB signaling, primary screen, Q293 LMP1-TROYcd cells, NF-kB luciferase, uHTS; Q293 LMP1-TROYcd NF-kB luciferase reporter, 4 h; hit rate 0.98% among 360,000; inhibition, % at 10 µM;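 active means compounds whose plate-normalised and pattern-corrected inhibition of the luciferase reporter signal at the single screening dose is 50% or more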
KKLEB tox = cytotoxicity in KKLEB CF airway cells, primary screen, cytotoxicity control for CF NF-kB inhibitor project, cell-based, uHTS, fluorescence assay plates | KKLEB CF airway cells viability, ATPlite luminescence, overnight; stronger effect = lower value; cells stimulated with P. aeruginosa culture filtrate | activity change (cytotoxicity), % at 5 µM | hit rate 0.36% among 360,000;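 active means corrected activity change at or below -50% at 5 µM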
CF NFkB inh = inhibitors of PAF-induced NF-kB signaling, primary screen, cell-based, GFP fluorescence, uHTS; KKLEB NF-kB-GFP reporter, GFP fluorescence overnight; inhibition, % at 5 µM; hit rate 0.86% among 360,000; AID 588850, 2011;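 active means at least 50% inhibition at 5 µM, scaled per plate between neutral and stimulator controls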;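 further: PAF is a Pseudomonas aeruginosa culture filtrate used as stimulus; plate controls were PAF-stimulated DMSO wells for no effect and unstimulated DMSO wells for full effect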
CF NFkB conf = inhibitors of PAF-induced NF-kB signaling, retest, confirmation, cell-based, GFP fluorescence, single concentration; shares compounds with CF NFkB inh; KKLEB CF airway cells, overnight; inhibition, % at 5 µM; hit rate 64% among 1,300; AID 602472, 2012; in the data active means inhibition above about 40%;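 further: stimulus PAF is a Pseudomonas aeruginosa filtrate and not platelet activating factor; plate controls were DMSO wells with stimulus for no effect and unstimulated DMSO wells for full effect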
* marks the source's active call; other numbers are inactive results; . = not tested or not shown.

SMILES | HIF-2a block | TWEAK-Fn14 inh | Peg3 promoter | TROY signal inh | KKLEB tox | CF NFkB inh | CF NFkB conf
CCN1CCN(Cc2ccc(NC(=O)c3ccc(C)c(NC(=O)c4ccno4)c3)cc2C(F)(F)F)CC1 | 12 | -53 | 18 | 4 | -4 | 56* | 69*
O=C(O)CCCCCCCC(=O)O | 0 | 12 | 1 | -6 | -13 | -5 | .
Cc1ccc2nc(-c3ccncc3)c(Nc3ccccc3)n2c1 | 8 | -36 | -2 | 8 | -6 | 15 | .
Cc1ccnc(NC(=O)Cc2ccc(-c3ccccc3)cc2)c1 | -431 | 48 | 98* | 41 | -17 | 62* | 58*
CC(=O)c1ccc(-n2c(C)c(C(C)=O)c3cc(O)ccc32)cc1 | 13 | 43 | 18 | 13 | 16 | 56* | 66*
Cc1ccc(-c2cc3nc(-c4ccc(Br)cc4)cc(N)n3n2)cc1 | -34 | 17 | -20 | 13 | -1 | -7 | .
Cc1ccc(-c2cccc(C(=O)NCc3ccccc3)n2)c2ccccc12 | 2 | -9 | 16 | 2 | -13 | 53* | 31
COc1c(/C=N/Nc2ccc([N+](=O)[O-])cc2[N+](=O)[O-])c(C)nn1-c1ccccc1 | 4 | -47 | 16 | -4 | -38 | 60* | 41*
COc1ccc(NC(=O)CSc2nc(N)c3cc4c(nc3n2)CCCC4)c(OC)c1 | -25 | -13 | -18 | 7 | -12 | -12 | .
COc1ccc(CCn2c(N)c(C(=O)NCc3ccco3)c3nc4ccccc4nc32)cc1OC | -6 | 43 | 26 | 35 | -11 | 6 | .
CCN1C(Nc2ccccc2)=NC[C@@H]1Cc1ccccc1 | 6 | 9 | -9 | -14 | 21 | -14 | .
Oc1ccc(Cl)cc1Cc1cc(Cl)ccc1O | -8 | 54* | 42 | 54* | 30 | 77* | 90*
CCCC1/C(=N/O)CC(c2ccccc2)NC1c1ccccc1 (stereo not drawn) | 21 | 44 | 60* | 25 | -3 | 75* | 60*
COc1ccc(N2CCN(C(c3ccc4ncccc4c3)c3nnnn3C(C)(C)C)CC2)cc1 (stereo not drawn) | 18 | 1 | -3 | 12 | -8 | 5 | .
CCCn1c2c(c(=N)c3c1CCC3)CCC2 | 12 | -24 | 10 | -8 | 14 | -13 | .
CC(O)(CS(=O)(=O)Cc1ccccc1)c1ccccc1Cl (stereo not drawn) | 14 | 6 | 2 | 18 | 1 | -7 | .
O=[N+]([O-])c1cc(S(=O)(=O)NCCN2CCOCC2)ccc1Sc1nnnn1-c1ccccc1 | 11 | 89* | 42 | 22 | -3 | 73* | 19
CC(C)c1nc(Cl)c(C#N)c2c1CCCC2 | 6 | 52* | -44 | 1 | -4 | 55* | 77*
COc1ccc(CNC(=O)CNC(C)c2ccc(F)cc2)cc1 (stereo not drawn) | 5 | -1 | 11 | -8 | 4 | -2 | .
O=C(CSc1nnc(NC(=O)c2ccccc2[N+](=O)[O-])s1)NCC1CCCO1 (stereo not drawn) | 2 | -17 | 14 | 20 | 6 | -4 | .
Cc1cc(SCc2cc(=O)n3ccsc3n2)nc2ccccc12 | 12 | -31 | 20 | -6 | 5 | -27 | .
Oc1ccc(Br)cc1-c1nc2cnccn2c1NC1CCCC1 | 21 | 62* | 12 | 14 | -26 | 80* | 90*
O=S(=O)(c1ccc(Br)cc1Cl)N1CCN(CCO)CC1 | 10 | 5 | 3 | 0 | 7 | -12 | .
CC1C(=O)N(Cc2cn(Cc3ccco3)nn2)CCS(=O)(=O)N1Cc1ccc(-c2ccc(Cl)c(Cl)c2)cc1 (stereo not drawn) | -21 | -7 | 21 | 0 | 5 | 65* | 28
c1ccc2c(-c3ccc4nncn4c3)cncc2c1 | 5 | 78* | 6 | 40 | 3 | 73* | 89*

High-throughput results deposited in PubChem by Sanford-Burnham Center for Chemical Genomics.
